Each structure is given as a SMILES string. The source made the active and inactive calls. How the source made its calls: active means hit-call score of the fitted dose curve at least 0.9, where 1 is the maximum; inactive means score below 0.9.

The nature of the experiment: CEETOX_H295R_CORTIC: CeeTox H295R High-throughput Steroidogenesis Assay for Corticosterone (CORTIC) (AID 2283437).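 Further: corticosterone secreted into medium quantified by mass spectrometry.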 To be noted: actives raise or lower the signal. The method, then: CEETOX_H295R is a cell-based, multiplexed-readout assay that uses H295R, a human adrenal gland cell line, with measurements taken at 48 hours after chemical dosing in a 96-well plate.CEETOX_H295R_CORTIC is one of 23 assay component(s) measured or calculated from the CEETOX_H295R assay. It is designed to make measurements of hormone induction, a form of inducible reporter, as detected with absorbance signals by HPLC-MS-MS technology.Data from the assay component CEETOX_H295R_CORTIC was analyzed into 1 assay endpoint. This assay endpoint, CEETOX_H295R_CORTIC, was analyzed with bidirectional fitting relative to DMSO as the negative control and baseline of activity. Using a type of inducible reporter, gain or loss-of-signal activity using HPLC-MS-MS was used to understand synthesis of Corticosterone in H295R cell line at 48hr of chemical exposure. To generalize the intended target to other relatable targets, this assay endpoint is annotated to the steroid hormone intended target family, where the subfamily is glucocorticoids.
Cell culture and media preparation procedures were conducted in accordance with OECD Test No. 456 guidelines, with minor modifications. H295R cells (ATCC CRL-2128) were expanded for 5 passages and frozen in batches in liquid nitrogen. Prior to the steroidogenesis assay, H295R cells were thawed and passed at least 4 times. The maximum passage was 10. Cells were maintained in a 1:1 mixture of DMEM/F12 supplemented with 5ml/L ITS+ Premix (BD Bioscience) and 12.5 ml/L Nu-Serum (BD Bioscience). After seeding cells into 96-well plates at 50-60% confluency, cells were allowed to adhere overnight. Prior to chemical testing, culture medium was replaced with 175 uL medium containing 10 uM forskolin to stimulate steroidogenesis for 48 hours. Following prestimulation, forskolin medium was replaced with medium containing test chemical solubilized in DMSO (ensuring a final concentration of 0.1% DMSO). Test chemicals were incubated for 48 hours, then the medium was removed and split into 2 vials containing approximately 75uL each, and stored at -80 C prior to hormone analysis. For steroid quantification, media samples were shipped to OpAns, LLC (Durham, NC) on dry ice, and samples were thawed to room temperature prior to liquid-liquid extraction. Steroid hormones were extracted from media samples using methyl tertbutyl ether (MTBE). An extra derivatization with dansyl chloride was included for estrogen (estrone and estradiol) detection only. Steroid hormones were separated by HPLC, eluted using a reverse phase C18 gradient with electrospray positive ionization, followed by quantification by tandem mass spectrometry (MS/MS). Data were acquired on a MassHunter Workstation Acquisition version B03.01 (Agilent Technologies, Inc.) and processed using MassHunter Quantitative Analysis for QQQ. Accuracy was determined for each hormone analyte from 3 standards to determine upper and lower limits of quantification (ULOQ and LLOQ, respectively) using a 7-point standard curve. Precision and accuracy of the extraction and quantification methods were calculated as the percent relative standard deviation (%RSD) of the spiked standards and percent spiked standard recovered, respectively. […] Test medium was removed following chemical exposure, and cell viability was evaluated in the same wells by MTT. MTT procedures were as follows: after removal of test medium, 500 uL of 0.5 mg/ml of 3-[4,5-dimethylthiazol-2-y]2,5-diphenyltetrazoliumbromide solution was added to the cells. Following a 4-hour incubation at 37 C and 5% CO2 to allow formazan-crystal formation, the MTT solution was removed and blue formazan salt crystals were solubilized using 500uL anhydrous isopropanol with shaking for 20 minutes. Absorbance was read at 570 and 650nm using a Packard Fusion microplate reader. Background correction of absorbance units was used to determine percent change relative to controls. […]
For `Cc1c(C(=O)O)c(O)cc2c1C(=O)c1c(O)c([C@@H]3O[C@H](CO)[C@@H](O)[C@H](O)[C@H]3O)c(O)c(O)c1C2=O`, the call was inactive.

For `Cc1cccc(Nc2cc(Cl)nc(SCC(=O)O)n2)c1C`, the compound was called inactive.

Turning to `COc1ccc(S(=O)(=O)N2C(=O)[C@@](c3ccccc3OC)(N3C[C@H](O)C[C@H]3C(=O)N(C)C)c3cc(Cl)ccc32)c(OC)c1`, the result was inactive.

As usually defined, the AC50 is the concentration at which the activity in the assay is half-maximal. In the case of `Nc1ccc2c(c1)C(=O)c1ccccc1C2=O`, the concentration at half-maximal activity (AC50) is 4.17 µM (active).

For `COc1ccc(C)cc1N`, the AC50 was 74.3 µM (active).

As for `Nc1ccccc1N`, the compound was classed as inactive.

`CN1CCN(Cc2cc(-c3ccc4[nH]c(=O)oc4c3)co2)[C@@H](c2ccc(F)cc2)C1`: the compound was called inactive.

On to `Cc1nc(C)nc(N2C[C@@H](C)N(c3ccnc([C@@H](C)O)n3)[C@@H](C)C2)n1`, for which the call was inactive.

With `c1cc(-c2ccncc2)ccn1`, the call was inactive.

Turning to `Oc1ccc2c(c1)OC[C@@H](N1CCC(O)(c3ccc(F)cc3)CC1)[C@H]2O`, the result was inactive.

As for `Cc1nc(-c2ccc3c(c2)CCN(CCC2CCC(NC(=O)/C=C/c4ccc(F)cc4)CC2)CC3)no1` (stereo not given), the compound was called inactive.

For the compound `COc1ccc2c(c1)c(CC(=O)O)c(C)n2C(=O)c1ccc(Cl)cc1`, the compound was classed as inactive.

In the case of `Cc1cc(NC(=O)C(=O)O)cc(C)c1Oc1ccc(O)c2c1CCC2`, the AC50 is 34.1 µM (active).

Turning to `NC(=O)Cn1c(=O)cc(CCN2CCN(c3nccc4sccc34)CC2)c2ccc(F)cc21`, the AC50 is 4.46 µM (active).

With `COC(=O)c1ccc(O)cc1`, the compound was classed as inactive.

(Values after PubChem BioAssay (EPA / NIEHS).)
